Lmaj promast = Leishmania major promastigote growth inhibition. Leishmania major promastigotes, resazurin fluorescence viability. inhibition, % at 10 µM. actives 9% (n = 200,000); in the data active = inhibition above about 50%;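 note: promastigotes grown with compound for 44 hours at 28 °C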
Insulin prom inh = TRM-6 insulin promoter activity inhibition; TRM-6 cells (human fetal islet line), insulin promoter-eGFP reporter, imaging; reporter expression induced with tamoxifen; inhibition, % at 2 µM; actives 0.9% (n = 130,000); AID 1273;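 active = inhibition above the mean plus 3 SD, with well images judged a real hit on visual review, cut at about 60% in these data, passing the limit was not always enough; inconclusive = inhibition over the cutoff but images rejected on review; inactive = inhibition not above the cutoff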
Autophagy HCS = autophagy modulation, high-content screen. MEF GFP-LC3 puncta imaging; test concentration mostly 10 µM. calls only at 10 µM (by protocol). actives 0.98% (n = 190,000). AID 463193;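 active = percentage of spot-positive cells more than 3 SD above its plate mean, without a fluorescence outlier flag or 80% toxicity; inconclusive = no clear call, values can overlap the other calls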;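 note: spot-positive cell cutoff set from DMSO-treated cells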
WT yeast gro inh = growth inhibition of WT yeast, mitochondrial fusion screen. mitochondrial fusion phenotypic screen, WT strain. inhibition, % at 10 µM. actives 2.1% (n = 190,000). AID 1362; in the data active = inhibition above about 58%; tested in S. cerevisiae
Ins promoter up = MIN6 insulin promoter up-regulation. MIN6 insulin promoter-GFP reporter, high-content imaging; stronger effect = higher value. z-score at 5 µM. actives 0.3% (n = 190,000). AID 1625;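 active = z-score above 3 at 5 µM with at least 500 cells counted in the well; inconclusive = wells under 500 cells, flagged as cytotoxic or low count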
* hit, by the source's call; i = inactive; u = inconclusive; x = no result shown; + = active, no number. An excerpt weighted towards active compounds, which were near 11% of everything screened.

SMILES | Lmaj promast | Insulin prom inh | Autophagy HCS | WT yeast gro inh | Ins promoter up
CC1Cc2ccccc2N1C(=O)C12CCC(C)(C(=O)C1)C2(C)C (configuration not stated) | 3 | 95* | i | 3 | 0.02
CCOc1ccc(C(=O)NC(=S)N(Cc2ccccc2)Cc2ccccc2)cc1 | 57* | 0 | i | 12 | -0.95
Cc1cc(C2=CC(C)(c3cc(C)oc3C)Nc3nc(C(F)(F)F)nn32)c(C)o1 (configuration not stated) | 3 | -29 | i | 13 | x
O=C(CSc1nc2c(sc3ccccc32)c(=O)n1CCCN1CCOCC1)NC1CCCC1 | 3 | x | i | 13 | -0.2
CCN(CC)CCN(C)c1ccc(N2C(=O)C3CC=CCC3C2=O)cc1[N+](=O)[O-] (configuration not stated) | 4 | 36 | + | -5 | -0.1
COc1ccc(OC)c(-c2c3cc(O)c(=O)cc-3oc3cc(O)c(O)cc23)c1 | -9 | -149 | i | 58* | -0.57
COC(=O)Cc1ccc(NC(=O)c2ccccc2Br)cc1 | 31 | x | i | -8 | -0.2
NCCCCCc1nnc(SCc2ccccc2Cl)o1 | 99* | 18 | i | 16 | 0.15
O=S1(=O)NC(=NCCc2ccccn2)c2ccccc21 | -2 | x | i | -7 | -0.03
COc1ccc(CCNC(=O)C(C)Sc2ccc(C)cc2)cc1OC (configuration not stated) | -1 | -40 | i | 6 | x
CCOc1ccc(C2C(C#N)=C(N)N(c3sc4c(c3C#N)CCCC4)C3=C2C(=O)CCC3)cc1 (configuration not stated) | 57* | x | i | 23 | -1.8
CCOC(=O)c1c(NC(=O)/C=C\C(=O)O)sc(C)c1-c1ccccc1 | -1 | 5 | i | 18 | x
Cc1ccccc1NC(=S)Nc1ccc2[nH]c(=O)[nH]c2c1 | x | x | x | x | -0.12
CCOC(=O)c1c(NC(=O)CCC(=O)N2CCOCC2)sc2c1CC(C)(C)OC2 | 97* | -14 | i | -3 | -0.28
O=C(N/N=C\c1ccc2c(c1)OCO2)c1ccc(Cn2cc(Br)c([N+](=O)[O-])n2)o1 | 83* | 67 | i | 0 | x
COc1ccc2[nH]c(=O)c(CN(Cc3cccs3)Cc3nnnn3C(C)(C)C)cc2c1 | 99* | -53 | i | -3 | -1.8
N#CC1=C(N)OC2=C(CC/C2=C\c2ccccc2Cl)C1c1ccccc1Cl (configuration not stated) | 73* | x | i | -12 | 0.4
CCc1ccccc1OCCCCCNCCO | 92* | -22 | i | 18 | -0.07
COc1cc(CNCCO)cc(Br)c1OCc1ccccc1Cl | 100* | 19 | i | 79* | -0.95
CCOc1ccccc1OCCCNCc1ccco1 | 3 | 0 | i | -2 | -0.47
COc1ccc(NC(=S)NC(C)c2ccncc2)cc1OC (configuration not stated) | 7 | x | i | 9 | -0.07
CC1CC(C)CN(CCOc2ccccc2-c2ccccc2)C1 (configuration not stated) | 32 | -464 | i | 23 | -0.27
c1ccc2c(CNCCN3CCOCC3)cccc2c1 | 4 | -3 | + | x | -0.46
O=C1CC(c2cc(F)ccc2F)c2cc3c(cc2N1)CCC3 (configuration not stated) | 18 | x | i | -4 | 2.1
O=C(CN(Cc1ccccc1)S(=O)(=O)c1ccc(Br)cc1)NCc1ccco1 | 100* | -70 | i | 13 | 0.16
SMILES | Lmaj promast | Insulin prom inh | Autophagy HCS | WT yeast gro inh | Ins promoter up
CCOC(=O)N1CCC(N2CCN(CCC(C)C)C(CCO)C2)CC1 (configuration not stated) | 21 | x | i | 3 | 0.25
CCCCCCP(=O)(O)c1ccccc1 | -7 | -28 | i | 61* | -0.96
CN=c1scc(-c2cccs2)n1/N=C/c1ccccc1O | 86* | 33 | i | 62* | 0.53
COc1cc(/C=N/NC(=O)c2ccccc2)ccc1O | -2 | x | i | 0 | -0.59
O=C(Cc1ccc(Cl)c(Cl)c1)Nc1cccc(S(=O)(=O)N2CCOCC2)c1 | 55* | -36 | i | 9 | -0.11
Cc1ccc(OCC(=O)c2ccc3c(c2)CCCC3)cc1C | -3 | 27 | i | 58* | -0.24
Cc1cc(Cl)ccc1NC(=O)C1CCN(S(C)(=O)=O)CC1 | -8 | x | i | -10 | -0.27
Cc1ccc(Cl)cc1N1CCN(C(=O)C2(S(=O)(=O)c3ccc(Cl)cc3)CC2)CC1 | 97* | -200 | i | -7 | 0.2
CCCOc1ccc(/C=C2\SC(=S)N(CC3CCCO3)C2=O)cc1 (configuration not stated) | 66* | 16 | i | 17 | -0.15
CCN(C(=O)COC(=O)c1cccnc1Nc1cccc(C(F)(F)F)c1)C1CCS(=O)(=O)C1 (configuration not stated) | 59* | -9 | i | -13 | -4.4
CCC(C)NC(=O)CN1C(=O)NC2(CCc3ccccc3C2)C1=O (configuration not stated) | -2 | x | i | -11 | 0.31
N#Cc1ccc(/C=N/N=C(N)N)cc1 | 79* | 5 | i | -5 | 0.01
OC(COc1cccc2ccccc12)CN1CCN(c2ccccc2Cl)CC1 (configuration not stated) | x | x | x | x | 3.5*
CC1CCN(c2nc3nonc3nc2Nc2ccc(F)cc2)CC1 | 33 | -44 | i | 13 | x
COc1cccc(NC(=O)c2ncc(Cl)c(Cl)c2Cl)c1 | 9 | x | i | 16 | 0.14
O=[N+]([O-])c1ccc(N/N=C/c2cccc(O)c2O)c(S(=O)(=O)N2CCOCC2)c1 | 0 | x | + | 19 | -1.5
O=C1c2cccc3c(N4CCCCC4)ccc(c23)C(=O)N1c1ccccc1O | 6 | x | i | -15 | x
Cc1ccc(OCCn2cc(/C(N)=N/O)c3ccccc32)cc1C | 21 | x | i | -13 | -0.71
O=C(NC1CCCC1)C(c1ccccc1)N(Cc1cccnc1)C(=O)Cc1cccs1 (configuration not stated) | 45 | x | i | -29 | 1.4
OCCNCCCOc1ccc(Cl)cc1Br | 87* | -37 | i | 4 | -0.87
CCN(CC)S(=O)(=O)c1cccc(C(=O)NC(C)C(c2cccs2)N2CCCC2)c1 (configuration not stated) | 2 | x | i | -8 | -0.66
COc1cc(/C=C/C(=O)OCC(=O)N2CCN(C(=O)c3ccco3)CC2)ccc1O | -3 | -21 | i | 14 | -0.41

Screening data deposited in PubChem by several laboratories.
